ELG1 genotox: qHTS screen for small molecules that induce genotoxicity in human embryonic kidney (HEK293T) cells expressing luciferase-tagged ELG1; Potency, µM (titrated, usually from 46 µM), most hits filed as activators; hit rate 1.3% among 330,000; HEK293T ELG1-luciferase reporter, luminescence, 16 h; AID 504466, 2011; further: nearly all actives have a fitted effect of over 60% in size
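Luminescence read-out: rising ELG1-luciferase signal, reflecting elevated ELG1 protein under genetic stress, flags genotoxic compounds. Cells were treated for 16 hr at 37 °C before ONE-Glo detection.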
Rab9 promoter act: qHTS Assay for Rab9 Promoter Activators; hit rate 2.8% among 320,000; Huh7 Rab9 promoter-luciferase reporter, luminescence, 24 h; Potency, µM (series often up to 9.22 µM), actives largely listed as activators; further: nearly all actives have a fitted effect of over 60% in size
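Huh7 reporter line, Rab9 promoter upstream of luciferase. Compound exposure 24 h at 37 °C in reduced-serum medium with 10% FBS. Read-out: luminescence.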
FLuc modulator: qHTS profiling assay for firefly luciferase inhibitor/activator using purifed enzyme and Km concentrations of substrates (counterscreen for miR-21 project); Luciferin 4-monooxygenase (Photinus pyralis), P08659; AID 588342, 2011; Potency, µM (titrated, usually from 57.5 µM), most hits filed as inhibitors; hit rate 6.9% among 360,000; purified FLuc, Km substrates, luminescence inhibition; further: nearly all actives have a fitted effect of over 55% in size
Target sequence (P08659 whole entry, looked up): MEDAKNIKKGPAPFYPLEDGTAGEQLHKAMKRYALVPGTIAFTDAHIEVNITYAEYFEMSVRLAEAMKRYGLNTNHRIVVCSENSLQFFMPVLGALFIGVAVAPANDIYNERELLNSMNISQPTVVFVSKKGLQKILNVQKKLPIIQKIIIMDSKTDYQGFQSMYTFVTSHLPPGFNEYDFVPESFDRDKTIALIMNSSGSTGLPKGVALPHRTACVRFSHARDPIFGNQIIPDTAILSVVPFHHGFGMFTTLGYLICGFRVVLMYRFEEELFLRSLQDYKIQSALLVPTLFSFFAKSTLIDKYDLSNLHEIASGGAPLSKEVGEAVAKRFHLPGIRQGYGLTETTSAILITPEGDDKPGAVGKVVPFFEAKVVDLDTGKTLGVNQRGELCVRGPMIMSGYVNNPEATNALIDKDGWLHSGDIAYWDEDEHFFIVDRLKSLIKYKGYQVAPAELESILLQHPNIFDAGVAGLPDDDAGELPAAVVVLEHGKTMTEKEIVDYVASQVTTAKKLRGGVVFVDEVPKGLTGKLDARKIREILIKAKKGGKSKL
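Biochemical qHTS of compounds, final roughly 60 µM downward over six points, against 10 nM purified firefly luciferase using Km concentrations of substrates (10 uM D-luciferin, 10 uM ATP) in Tris acetate pH 7.5 buffer; luminescence output.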
NPC1 prom act: qHTS Assay for NPC1 Promoter Activators; Huh7 NPC1 promoter luciferase reporter, 24 h; Potency, µM (highest dose often 9.22 µM), usual class: activators; hit rate 2.4% among 320,000; further: nearly all actives have a fitted effect of over 60% in size
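Quantitative HTS used a cell-based reporter: Huh7 cells stably bearing the NPC1 promoter upstream of luciferase were treated with compounds for 24 h, and promoter activation was read as luminescence.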
SMN2 splice up: qHTS Assay for Enhancers of SMN2 Splice Variant Expression | Potency, µM (top dose mostly 46.1 µM), hits mostly activators | AID 1458, 2008 | hit rate 2.8% among 210,000 | HEK293 SMN2-luciferase splicing reporter, luminescence, 30-36 h; further: nearly all actives have a fitted effect of over 55% in size
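HEK293 cells carry an SMN2 minigene-luciferase reporter in which exon 7 inclusion puts luciferase in frame. Cells were seeded at 2000 cells/well, attached for 10-12 hours, then exposed to compounds for 30-36 hours at 37C before ONE-Glo luminescence.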
KinaseGlo FLuc: Counterscreen for Luciferase (Kinase-Glo TM) Inhibition; Kinase-Glo luciferase, ATP luminescence, 8 min; Potency, µM (doses to about 38.3 µM), hits mostly inhibitors; hit rate 0.28% among 200,000; AID 1379, 2008; further: nearly all actives have a fitted effect of over 60% in size
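Recombinant Kinase-Glo luciferase, 10 uM ATP (linear range), luciferin; imidazole pH 7.2 / KCl / MgCl2 / Tween / BSA buffer; 8 min RT; luminescence.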
Numbers stand for hits; . = inactive; ? = inconclusive; / = no result given; [ ] = remark or other dose. Sampled rows, rich in hits. Any-hit rate of the full collection: about 7.5%. The call rests on the fitted dose curve; in most records, active means well fitted curve in the direction sought with a large enough effect; inconclusive means small, poorly fitted or top-dose-only effect, or another doubt; inactive means no such curve, though single readings can be large; an effect the other way counts as inactive or inconclusive.

SMILES	ELG1 genotox	Rab9 promoter act	FLuc modulator	NPC1 prom act	SMN2 splice up	KinaseGlo FLuc
CN(C)c1ccc(/C=N/NC(=O)c2ccc3c(c2)OCO3)cc1	?	?	8.5µM	?	/	/
CC(C)c1ccc(NC(=O)NN2CCOCC2)cc1	16µM	3.5µM	27µM	3.2µM	13µM	.
CCCC[C@@H]1C[C@H]1C(NC(=O)c1ccco1)c1ccccc1C(F)(F)F (some centres undefined)	/	/	/	/	.	.
COc1ccc(C(=O)Nc2ccc(C(=O)OCC(=O)c3ccccc3)cc2)cc1	.	.	.	.	.	.
CC1Cc2cc(-c3csc(N)n3)ccc2O1 (centres undefined)	?	1.26µM	9.53µM	?	/	/
C(=N\n1cnnc1)/c1cccc(OCCOc2ccccc2)c1	.	1.4µM	?	2.8µM	11µM	.
Cc1cccnc1NC(=O)c1cc2ccccc2oc1=O	2.1µM	1µM	0.6µM	1.8µM	20µM	.
CC(C)(C)c1c2c(c(C(C)(C)C)c3c1OCN(Cc1ccccc1)C3)OCN(Cc1ccccc1)C2	/	/	/	/	.[9.22 µM]	.[7.66 µM]
CCC(=O)Nc1cccc(NC(=S)NC(=O)c2ccc(Cl)cc2)c1	.	3.5µM	.	?	?	.
CCOC(=O)c1sc(NC(=O)CSc2nc3c(cc2C#N)CCCCC3)c(C#N)c1C	.	.	.	.	.	.
CCOc1ccc(C(=O)Nc2ccc(S(=O)(=O)N3CCOCC3)cc2)cc1OCC	.	.	.	.	.	.
Cc1ccc(-c2ccc(SCC(=O)N3CCc4ccccc43)nn2)cc1	.	.	?	.	.	.
N/C(=N\OC(=O)COc1ccccc1)c1ccc(Cl)cc1	?	.	?	.	.	.
Cc1c(CC(=O)NCCCC(=O)O)c(=O)oc2cc3occ(-c4ccccc4)c3cc12	.	.	19µM	.	/	/
CC(/C=C1\SC(=S)N(CCC(=O)Nc2ccc(O)cc2)C1=O)=C\c1ccccc1	.	.	.	.	/	/
Cc1ccc([N+](=O)[O-])cc1NC(=O)C[n+]1ccccc1	.	.	.	.	.	.
O=C(Cc1noc2ccccc12)Nc1ccccn1	.	?	?	?	10µM	.
CC(C)c1ccc(Nc2ncccc2C(=O)O)cc1	?	0.398µM	2.69µM	0.631µM	15.8µM	.
COc1cccc(/C=C/C(=O)NNC(=O)c2ccncc2)c1OC	.	.	21.3µM	.	/	/
COc1ccc(Cc2noc(-c3ccccc3)n2)cc1OC	.	.	.	.	.	.
Oc1ccc(-c2nccc(-c3ccc(F)cc3)n2)cc1	?	?	13µM	?	/	/
CCCOc1ccc(/C=N/Nc2ccccc2[N+](=O)[O-])c(O)c1	?	?	0.11µM	?	.	8.9µM
Cc1ccc(-c2nn(C)c(=O)c3ccccc23)cc1S(=O)(=O)N1CCOCC1	?	.	.	.	?	.
COc1ccc(CNC(=O)Cn2c(SCC(=O)Nc3ccc(C)c(C)c3)nc3ccccc32)cc1	/	/	.	/	/	/
O=C(COC(=O)c1cccs1)NC12CC3CC(CC(C3)C1)C2	.	.	23.9µM	.	.	.
SMILES	ELG1 genotox	Rab9 promoter act	FLuc modulator	NPC1 prom act	SMN2 splice up	KinaseGlo FLuc
Nc1ccc(S(=O)(=O)c2ccc(NC(=O)c3cccnc3)cc2)cc1	/	/	/	/	.[9.22 µM]	.[7.66 µM]
COc1ccc(-c2c(-c3ccc4c(c3)OCO4)noc2C)cn1	.	.	21µM	.	/	/
COc1ccc(NC(=O)C2CCCN(S(=O)(=O)c3ccc4c(c3)CCCC(=O)N4)C2)c(OC)c1 (centres undefined)	/	/	.	/	/	/
O=C(Nc1ccc(N2CCCC2)cc1)C(Cl)c1ccccc1 (centres undefined)	.	.	8.5µM	.	.	?
CCOc1ccccc1C(=O)Nc1cccc(-c2ccc(N3CCOCC3)nn2)c1	?	4.5µM	1.5µM	?	/	/
CCOc1ccc2nc3cc(N=Nc4ccc(N)nc4N)ccc3c(N)c2c1	/	/	/	/	.[9.22 µM]	.[7.66 µM]
CCOC(=O)c1c(C)oc2c1cc(O)c1ccccc12	?	.	2.4µM	?	.	.
Cc1ccc(S(=O)(=O)NCC(=O)OCC(=O)NCc2ccco2)cc1	.	/	/	/	/	/
Cc1ccc(C)c(OCCNc2ncccc2[N+](=O)[O-])c1	.	.	.	.	/	/
CCn1c(=N)c(C(=O)NCc2ccccc2)cc2c(=O)n3cc(C)ccc3nc21	/	/	.	/	.	/
O=C(N/N=C/c1ccccc1C(=O)O)c1cccc(S(=O)(=O)N2CCOCC2)c1	.	.	12µM	.	/	/
Cc1ccc(-c2csc(NC(=O)c3ccc(F)cc3)c2C(=O)O)cc1	.	3.98µM	12µM	?	/	/
O=C(Nc1ccccc1F)c1ccc2ncsc2c1	.	4µM	?	2.2µM	/	/
CCC(=O)Nc1ccc2nc(SCc3ccccc3)sc2c1	/	/	15µM	/	/	/
N/C(=N\OC(=O)c1cccc(F)c1)c1ccccc1	?	.	0.67µM	.	.	11µM
CCCCNc1nc(C)nc2c1nc(-c1ccccc1)n2CC1CCCN1CC (centres undefined)	/	/	/	/	.	.
Cc1nc(-c2cccc(NC(=O)c3ccc(-n4cccn4)cc3)c2)cs1	.	.	6.7µM	.	/	/
C[C@H](CO)N1C[C@H](C)[C@@H](CN(C)S(=O)(=O)c2ccccc2)Oc2c(NC(=O)Nc3ccc4c(c3)OCO4)cccc2C1=O	.	/	/	/	/	/
N#Cc1cccc(S(=O)(=O)NCC(=O)OCC(=O)NCc2ccccc2)c1	.	.	.	.	/	/
Cc1ccc(NC(=O)CSc2ncc3c(n2)-c2ccccc2N(C)S3(=O)=O)c(Cl)c1	/	/	.	/	/	/
O=C(COc1ccc2ccccc2c1)Nc1cccc(C(=O)Nc2ccccc2C(=O)O)c1	.	.	24µM	.	.[1.84 µM]	.
O=C(CCNC(=O)c1ccco1)Nc1ccc(Cl)cc1F	.	.	.	.	/	/
COc1ccc([C@@]2(C(C)C)ON(c3ccccc3C(F)(F)F)C2=O)cc1	.	.	.	.	/	/
COc1cccc(CNc2ccc(Br)cn2)c1O	?	2.8µM	1.5µM	1µM	14µM	.
Cc1csc(NC(=O)c2cn3ccccc3n2)n1	0.73µM	?	2.1µM	?	0.63µM	10µM
O=C(CCN1C(=O)S/C(=C/c2ccccc2)C1=O)Nc1ccc(O)c(C(=O)O)c1	.	.	?	.	/	/
CC(C)c1ccc(/C=N/N2CCCCC2)cc1	?	3.2µM	1.5µM	.	?	.
COc1ccc(C2=NCC(CSc3nccc(=O)[nH]3)S2)cc1 (centres undefined)	.	.	19µM	.	.	.
COc1cccc(CNCc2cccn2-c2nnc(N3CCN(c4ccccc4)CC3)s2)c1	/	/	.	/	/	/

Bioassay records from PubChem BioAssay.
